Data on one compound can be found in PubChem BioAssay AID434992 (The Scripps Research Institute Molecular Screening Center, 2010).

Activity calls are given as the source filed them. No rule for the calls is given here.

This assay can be described thus: PubChem AID 434992.

As for `FC(F)(F)c1ccc2c(c1)Nc1ccccc1S2`, the call was inactive.
